Screen size: about 360,000 compounds; about 11,000 (3.1%) were called active. Inconclusive results (about 4%) are left out. This is one part of a sample in which actives are shown more often than they occur. A number with no mark means an inactive call. Calls come from the whole dose curve; as a rule, active = well fitted inhibition curve with a large enough effect; inconclusive = small, poorly fitted or top-dose-only effect; inactive = no such curve, though single readings can be large or run the other way.
biological target: Schistosoma mansoni thioredoxin glutathione reductase (TGR) (UniProt Q962Y6); assay: qHTS Assay for the Inhibitors of Schistosoma Mansoni Peroxiredoxins; details: purified TGR, DTNB reduction, TNB absorbance 405 nm; series mostly up to 114 µM; activity change, negative = inhibition: at the top concentration; note: nearly all actives have a fitted effect of over 60% in size
Summary of the method: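 First, TGR (20 nM dispensed) and NADPH were mixed with compound. Second, a 15 min room-temperature incubation followed. Third, further NADPH and then DTNB were added to start the reaction. Finally, TNB absorbance was monitored kinetically.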
% is set by controls: 0 for no effect and ±100 for the full control effect; potency is the fitted concentration of half-maximal effect.

Structure (SMILES)	activity change, negative = inhibition	Potency
Cc1ccc(C)c(Oc2c(C(F)(F)F)oc3c(CN4CCN(C)CC4)c(O)ccc3c2=O)c1	-12.3%	–
Cc1ccc(C(=O)N/C(=C\c2ccco2)C(=O)NC2CCS(=O)(=O)C2)cc1 (stereo not given)	–	31.6 µM (active)
Cc1ccc(NC(=O)CN2C(=O)CC(C)Sc3ccccc32)c(C)c1 (stereo not given)	-3.82%	–
COc1ccc(-n2ccn(CC(=O)Nc3ccc(C)c(C)c3)c(=O)c2=O)cc1OC	-11.1%	–
Cn1c(NN)nc2sc3c(c2c1=O)CCC3	0.729%	–
CCOC(=O)c1ccc(CN(Cc2ccccc2)S(=O)(=O)c2ccc(Cl)cc2)cc1	7.42%	–
Cc1cccn2c(=O)c3cc(C(=O)NC(C)c4ccccc4)c(=N)n(CCCO)c3nc12 (stereo not given)	13.1%	–
CCOc1ccc(CNC(=O)Cn2cc3c(n2)-c2c(oc(C(=O)N4CCCC4)c2C)CC3)cc1	-0.78%	–
COc1cc(NS(=O)(=O)c2ccc(NC(=O)c3ccc(S(=O)(=O)N4CCCCC4)cc3)cc2)ncn1	-3.68%	–
CCO[C@@H]1OC(C(N)=O)=C[C@H](c2ccc(Br)cc2)[C@H]1CCCO	2.27%	–
CCOC(=O)c1c(NC(C)=O)c2c3c(sc2n1Cc1c(C)cc(C)cc1C)CCCC3	1.55%	–
CC(=O)Oc1cccc(N2C(=O)CC(Nc3ccc(N4CCOCC4)cc3)C2=O)c1 (stereo not given)	–	22.4 µM (active)
COc1ccc(-c2onc(C)c2C)cc1S(=O)(=O)NCCc1ccccc1	3.1%	–
Cn1cncc1COC(=O)c1ccc(Cl)cc1	7.13%	–
COc1ccc(-n2c(=O)c3sc4ccccc4c3n(CC(=O)Nc3cccc(C)c3)c2=O)cc1	-0.518%	–
CCC(=O)N1CCc2cc(S(=O)(=O)NC(C(=O)NCCc3ccc(C)cc3)C(C)C)ccc21 (stereo not given)	6.61%	–
O=C(NC(=S)Nc1cc(C(F)(F)F)ccc1N1CCOCC1)c1ccc(-c2cccc(Cl)c2)o1	-12.5%	–
CCOC(=O)c1c(-c2ccccc2)oc2cc(Br)c(O)c(C=O)c12	–	15.8 µM (active)
COc1cccc(C(=O)NC2=NC(c3ccc(N(C)C)cc3)CC(=O)N2)c1 (stereo not given)	0.667%	–
COc1cc2c(cc1OC)C(COc1ccc(F)cc1)N(C(=O)c1ccccc1F)CC2 (stereo not given)	-1.72%	–
Cc1ccc(S(=O)(=O)NCCC(=O)Nc2ccc(C)c(Cl)c2)cc1C	4.29%	–
CN(Cc1ccccc1)C(=O)c1cn(C)c2ccc(S(=O)(=O)N(C)C3CCCCC3)cc2c1=O	-3.46%	–
COc1ccc(OCCCn2c(C3CC(=O)N(c4ccc(F)cc4)C3)nc3ccccc32)cc1 (stereo not given)	-0.0863%	–
COc1ccccc1NC(=O)C1=C(C)Nc2nc(SCC(=O)c3ccc(C)cc3)nn2C1c1ccccc1C (stereo not given)	7.49%	–
Cc1nn(Cc2ccc(F)cc2)c(C)c1NC(=O)c1cc(CC(C)C)on1	0.928%	–

Structure (SMILES)	activity change, negative = inhibition	Potency
COc1cccc(OCC(=O)NNC(=O)c2cnccn2)c1	3.38%	–
COc1ccc(C2C3=C(CCCC3=O)N(CC(=O)O)C3=C2C(=O)CCC3)cc1	-24.2%	–
CCOc1ccccc1N(C)C(=O)c1cc2c(s1)-c1ccccc1OC2	0.733%	–
S=C(NCCc1ccccc1)NCC1CCCO1 (stereo not given)	-0.609%	–
COc1cc(/C=C2/C(=O)NN(c3ccc(F)cc3)C2=O)cc([N+](=O)[O-])c1O	-12.7%	–
CCOc1ccc(S(=O)(=O)c2cn(Cc3ccc(OC)cc3)c3ccc(F)cc3c2=O)cc1	-1.61%	–
CCC1(C)Cc2c(sc3[nH]c(=S)n(Cc4ccccc4)c(=O)c23)CO1 (stereo not given)	-10.7%	–
CCOc1ccccc1NC(=O)CCc1nnc2ccc(NCc3ccco3)nn12	-19.5%	–
CSc1nn(Cc2cccc(C)c2)c(N)c1S(=O)(=O)c1ccccc1	12.3%	–
CCOc1ccc(C2C(C#N)=C(N)N(N(C)C)C3=C2C(=O)CCC3)cc1 (stereo not given)	0.173%	–
Cc1ccc2oc(=O)c3cnn(CC(=O)NCc4ccccc4Cl)c3c2c1	-4.87%	–
O=C(CSc1nc2ccccc2nc1Cc1ccccc1)N1CCCCC1	4.64%	–
CCCCN(C(=O)c1ccc(C)o1)c1c(N)n(CCCC)c(=O)[nH]c1=O	-0.875%	–
O=C(Nc1ccc(S(=O)(=O)Nc2ccccn2)cc1)c1ccccc1	-35.5%	–
COc1ccccc1/C=C/C(=O)NC(=S)N1CCOCC1	-5.17%	–
CCOC(=O)C1(Cc2ccccc2C)CCCN(C(=O)c2ccc(COC)o2)C1 (stereo not given)	–	15.8 µM (active)
Cc1cc(C(=O)COC(=O)CNC(=O)c2ccc(F)cc2)c(C)n1Cc1ccco1	-4.25%	–
Cc1ccc(CNC(=O)Cn2c(=O)ccc3cc(S(=O)(=O)N4CCCC4)ccc32)cc1	-0.446%	–
Fc1ccccc1Oc1ncnc2c1oc1ccccc12	-1.96%	–
O=S(=O)(Nc1ccc2nc(-c3cccc(Cl)c3)oc2c1)c1ccccc1	-2.42%	–
COc1ccccc1N1CCN(S(=O)(=O)CCNC(=O)COc2ccc(F)cc2)CC1	-2.42%	–
O=C(C1=C[C@H](c2coc3ccccc3c2=O)C[C@H](OCc2ccc(CO)cc2)O1)N1CCN(Cc2ccccc2)CC1	-28.2%	–
Cc1ccc(NC(=O)C(Cc2ccccc2)NS(=O)(=O)c2ccc3c(c2)oc(=O)n3C)cc1C (stereo not given)	-0.776%	–
CCO[C@H]1OC(C(=O)NCc2ccccc2)=C[C@@H](c2coc3ccccc3c2=O)[C@@H]1CCCO	-1.2%	–
CC(C)(C)OC(=O)N1CCC(c2c(C(=O)N3CCc4ccccc4C3)cnn2-c2ccc(F)cc2)CC1	-2.89%	–

Structure (SMILES)	activity change, negative = inhibition	Potency
CCOc1ccc(C(C)=O)cc1COC(=O)c1cnc(Cl)c(Cl)c1	-19.2%	–
Cc1cc2cc(CNC(=O)c3cccs3)ccc2[nH]1	–	31.6 µM (active)
COc1ccc(C)cc1NC(=O)C(=O)NCCc1sc(-c2cccc(C)c2)nc1C	6.58%	–
CCC(=O)N1CCc2cc(CNS(=O)(=O)c3ccc(Br)s3)ccc21	2.77%	–
Cc1ccc(C)c(-n2c(SCC(=O)O)nc3sc4c(c3c2=O)CCCC4)c1	-7.97%	–
Cc1ccc(CNS(=O)(=O)c2ccc(-c3cc(C(F)(F)F)on3)s2)cc1	6.71%	–
COc1ccc(SC[C@H](Cc2ccccc2)N2CCN(CCc3ccccc3)CCC2=O)cc1	–	17.8 µM (active)
CCOc1cccc2c1N[C@@H](c1ccc(C(=O)O)cc1)[C@H]1CC=C[C@@H]21	–	7.08 µM (active)
CN(C)c1nc(N(C)C)nc(N(C#N)CCCl)n1	–	1 µM (active)
Cc1ccc(N(Cc2cc3ccccc3[nH]c2=O)C(=O)c2cccs2)cc1	-7.78%	–
CCOC(=O)c1c(-c2ccccc2)oc2ccc(OC(=O)N(C)C)cc12	-10.8%	–
CCNC(=O)Cn1nc(C)n2c(cc3c(OC)cccc32)c1=O	1.79%	–
CCOc1cccc2cc(-c3cn4c(n3)sc3cc(C)ccc34)c(=O)oc12	1.43%	–
CCOC(=O)C1(Cc2ccccc2C)CCCN(C(=O)CCc2c(C)noc2C)C1 (stereo not given)	-9.49%	–
COc1ccc(C(=O)COC(=O)CNC(=O)c2cccs2)cc1Br	-32.3%	–
CCOC(=O)CN1C(C(=O)c2ccccc2)=C(OC(=O)C(C)(C)C)c2ccccc2S1(=O)=O	0.561%	–
O=C(Nc1c(C(=O)N2CCN(c3ccc(F)cc3)CC2)oc2ccccc12)c1ccco1	-0.224%	–
COc1cc(NC(=O)c2cc(C3CC3)nc3c2c(C)nn3-c2ccccc2)cc(OC)c1	9.3%	–
CCOc1ccccc1NC(=O)NC1CCCCCCC1	-7.77%	–
O=C(NC(=S)Nc1ccc(S(=O)(=O)Nc2ncccn2)cc1)c1cccc(Br)c1	–	20 µM (active)
CCNC(=S)Nc1cccc(Cl)c1C	-10.8%	–
Cc1ccc(NC(=O)CSc2nc3ccccc3c3nc(CCn4cncc4C)nn23)cc1F	-0.64%	–
CN1C(=O)/C(=N/OC(=O)c2ccccc2Br)c2ccccc21	–	12.6 µM (active)
Cc1ccc(Cn2c(C)nc3c(c2=O)c2nc4ccccc4nc2n3Cc2ccco2)cc1	–	1.41 µM (active)
Cc1ccc(SC(CC(=O)c2ccc(C(C)(C)C)cc2)C(=O)O)cc1 (stereo not given)	–	2 µM (active)

Structure (SMILES)	activity change, negative = inhibition	Potency
Oc1c(Br)cc(/C=N/NC(=S)NCC2CCCO2)cc1Br (stereo not given)	–	2.51 µM (active)
CC(C)(C)c1ccc(/C=C/C(=O)NC2CCS(=O)(=O)C2)cc1 (stereo not given)	12.1%	–
CNC(=O)NC(=O)CSc1nnc(-c2ccc(F)cc2)n1CC1CCCO1 (stereo not given)	6.86%	–
Cc1oc(-c2ccccc2F)nc1CS(=O)(=O)CC(=O)NCCCN(C)C1CCCCC1	3.21%	–
CCCCCC(O)(CCN1CCCCC1)c1ccccc1 (stereo not given)	–	31.6 µM (active)
O=C(CSc1nnc(-c2ccco2)n1CC1CCCO1)c1ccccc1 (stereo not given)	–	25.1 µM (active)
COc1ccc(CCNC2=CC(=O)CC(C)(C)C2)cc1	2%	–
COc1cccc(NC(=O)CN2CCN(CC(=O)Nc3ccccc3Cl)CC2)c1	3.07%	–
Cc1ccccc1-c1nc2scc(CCNC(=O)C(=O)Nc3ccc(F)cc3F)n2n1	0.0736%	–
Cc1nc2sc3c(c2c(=O)n1NC(=O)CCl)CCCC3	–	39.8 µM (active)
CCOc1ccccc1NC(=O)CSc1ncc(S(=O)(=O)c2ccc(C(C)(C)C)cc2)c(=O)[nH]1	-1.94%	–
Cc1ccc(-n2ncc(C(=O)N(C)Cc3ccccc3)c2-n2cccc2)cc1	2.53%	–
Cc1[nH]c2ccccc2c1C(c1ccccc1)c1cccs1 (stereo not given)	-3.83%	–
CCCSc1nc2sc3c(c2c(=O)n1-c1cccc(Br)c1)CC(C)(C)OC3	7.71%	–
Cn1c(SCC(=O)c2cccs2)nnc1-c1ccco1	–	44.7 µM (active)
Cc1ccc(Nc2c(-c3ccc(Cl)cc3)nc3sccn23)c(C)c1	12.8%	–
COc1c(O)cc2oc(-c3ccc(O)c(O)c3)cc(=O)c2c1O	–	39.8 µM (active)
CCc1cc(CNC(=O)CC2C(=O)NCCN2CC2CCCCC2)on1 (stereo not given)	-29.1% [at 57.1 µM]	–
Cc1cccc(C(=O)Nc2ccc(S(=O)(=O)N3CCCCC3c3cccnc3)cc2)c1 (stereo not given)	11.3%	–
CCOC(=O)Nc1ccc2c(c1)N(C(=O)CCN1CCN(CCO)CC1)c1ccccc1CC2	-11.7%	–
CCN(CC)c1ccc2oc(=O)c(C)nc2c1	–	35.5 µM (active)
CCCC12CN3CC(C)(CN(C1)C3c1ccccc1Cl)C2=O (stereo not given)	8.29%	–
C=CC1C(OC2OC(CO)C(O)C(O)C2O)OC=C(C(=O)OC)C1CC1CC(=O)CC(CC(=O)CCc2ccc(O)cc2)O1 (stereo not given)	0.84%	–
CCOC(=O)C1=C(O)/C(=C/c2cc(C)n(-c3ccccc3)c2C)N=C1C	–	28.2 µM (active)
O=C(c1ccc2c(c1)N(Cc1ccccc1)C(=O)c1ccccc1S2(=O)=O)N1CCCC1	0.183%	–
